Laboratory results: PubChem BioAssay (Tox21)
Records with an inconclusive call do not appear. Activity calls are given as the source filed them. Calls follow the shape of the dose curve; as a rule, active = well fitted cell-killing curve with a large enough effect in the repeat runs; inconclusive = weak or mixed curves, or effect the other way; inactive = flat fitted curve, though single readings scatter.

assay: qHTS assay to identify small molecule agonists of the androgen receptor (AR) signaling pathway in the presence of an antagonist - cell viability counter screen (AID 1259379); conditions: MDA-kb2 viability, CellTiter-Fluor, 16 h; series mostly up to 92.4 µM; also: nearly all actives have a fitted effect of over 25% in size
Summary of the method: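 Cytotoxicity is assessed by CellTiter-Fluor in MDA-kb2 cells carrying an MMTV-driven luciferase reporter. Cells receive 3.0uM nilutamide plus compounds at 15 concentrations and incubate 16 hr at 37C without CO2 before fluorescence reading.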
Potency is read from the fitted curve at half-maximal effect.

SMILES | Potency
O=C1OC(OC(=O)c2cccnc2Nc2cccc(C(F)(F)F)c2)c2ccccc21 (configuration not stated) | inactive
Brc1ccccc1-c1ccccc1 | inactive
CCC1(c2cnc[nH]2)Cc2ccccc2C1 | inactive
CN1[C@@H]2CC[C@H]1CC(OC(=O)C(CO)c1ccccc1)C2 (some centres not stated) | inactive
Cc1c(-c2ccc(O)cc2)n(Cc2ccc(OCCN3CCCCCC3)cc2)c2ccc(O)cc12 | 29.8 µM (active)
O=C1c2c(O)ccc(O)c2C(=O)c2c(NCCNCCO)ccc(NCCNCCO)c21 | 11.9 µM (active)
CCCCCCCCCCCC(=O)N(CC)CC | inactive
O=C(c1ccccc1)c1cc(Cl)ccc1O | inactive
C[C@@]12C(=O)OC(=O)[C@]1(C)C1CCC2O1 | 5.96 µM (active)
CCCCCCOc1ccc(O)cc1 | inactive
CCCCCCCC/C=C\CCCCCCCC(=O)NCc1ccc(O)c(OC)c1 | inactive
Clc1ccccc1CN1CCc2sccc2C1 | inactive
CCN(CC)c1ccc(N)cc1 | 19.9 µM (active)
CC(=O)Nc1ccc(O)cc1 | inactive
CC(O)C#CC(C)O (configuration not stated) | inactive

assay: qHTS assay to identify small molecule agonists of the estrogen receptor beta (ER-beta) signaling pathway - cell viability counter screen (AID 1259380); conditions: ER-beta-bla HEK293T viability, CellTiter-Glo luminescence, 16 h; series mostly up to 92.4 µM; also: nearly all actives have a fitted effect of over 30% in size
Summary of the method: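 Cytotoxicity is measured in parallel with the reporter screen: after 16 hr compound exposure at 37C and a 2 hr LiveBLAzer step, CellTiter-Glo is added to the same ER-beta-UAS-bla HEK293T wells and luminescence read after 30 min.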

SMILES | Potency
CCCCCCOc1cc(C)c(O)c(C)c1C | 55.1 µM (active)
CN1CCN(C2Cc3ccccc3Sc3ccc(Cl)cc32)CC1 (configuration not stated) | 21.1 µM (active)
N#CSCSc1nc2ccccc2s1 | 8.63 µM (active)
CCCCCCCC/C=C\CCCCCCCC(=O)N(C)CC(=O)O | 54.5 µM (active)
Nc1ccc2cc3ccc(N)cc3nc2c1 | 2.37 µM (active)
C[n+]1c2cc(N)ccc2cc2ccc(N)cc21 (tested in a mixture with another compound) | 11.9 µM (active)
COc1ccc2sc(C(=O)Nc3nnn[nH]3)c(OC(C)C)c2c1 | 6.83 µM (active)
CCO[Si](CCCSSSSCCC[Si](OCC)(OCC)OCC)(OCC)OCC | 61.2 µM (active)
CC(CN(C)C)CN1c2ccccc2CCc2ccccc21 (configuration not stated) | 26.6 µM (active)
CCCCCCCCCCOCC(O)CN (configuration not stated) | 26.6 µM (active)
CC(=O)Oc1ccc(C2(c3ccc(OC(C)=O)cc3)C(=O)Nc3ccccc32)cc1 | inactive
CCN(CC)CCNc1ccc(CO)c2sc3ccccc3c(=O)c12 | 10.6 µM (active)
CCCCN(CCCC)CCC(O)c1cc2c(Cl)cc(Cl)cc2c2cc(C(F)(F)F)ccc12 (configuration not stated) | 7.5 µM (active)
CN(C)CCCN1c2ccccc2Sc2ccc(C(F)(F)F)cc21 | 18.8 µM (active)
Cc1cccc(C)c1NC(=O)CN1CCN(CCCC(c2ccc(F)cc2)c2ccc(F)cc2)CC1 | 26.6 µM (active)
C[C@]12CC[C@H]3C(=CCc4cc(O)ccc43)[C@@H]1CCC2=O | 27.3 µM (active)
O=Nc1ccc(NO)cc1 | inactive
